In the supplement of paper PMC9023506:
Where a name gives a salt, the structure may show the parent alone.

Each compound was assayed on Danio rerio larvae (5 dpf) (assay: startle response to 20-s acoustic pulses, difference vs DMSO (percentage points (treated minus DMSO)); higher = more of the behaviour than the DMSO vehicle control). Conditions: 10 µM; exposure time: 3 h pre-incubation + 3 h imaging.
Experimental: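 5-dpf wild-type zebrafish larvae were imaged in 96-well plates. They were treated with 190 Tocris FDA-approved drugs at 10 µM (1 µl/ml DMSO) for 3 h before and 3 h during imaging at 28.5 °C, 48 larvae per drug. Automated image analysis gave % time moving and optomotor responses. Values are drug group mean minus DMSO vehicle mean (n=844), in percentage points, for 10 behaviours.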

Q: Cc1cccc([C@H](C)c2c[nH]cn2)c1C [Dexmedetomidine hydrochloride] was tested. Which “startle response to 20-s acoustic pulses” value did it give?
A: 6.09

Q: With COc1cc2c(cc1OC)C1CC(=O)C(CC(C)C)CN1CC2 (configuration not stated) [Tetrabenazine] as the compound, how does the “startle response to 20-s acoustic pulses” value read?
A: -5.81

Q: Which “startle response to 20-s acoustic pulses” value does the source give for O=c1[nH]c2ccccc2n1C1CCN(CCCC(c2ccc(F)cc2)c2ccc(F)cc2)CC1 [Pimozide] here?
A: 2.42

Q: For CC(O)(CS(=O)(=O)c1ccc(F)cc1)C(=O)Nc1ccc(C#N)c(C(F)(F)F)c1 (configuration not stated) [Bicalutamide], which “startle response to 20-s acoustic pulses” value is on record?
A: 0.332

Q: CN1C[C@H](C(=O)N[C@]2(C)O[C@@]3(O)[C@@H]4CCCN4C(=O)[C@H](Cc4ccccc4)N3C2=O)C[C@@H]2c3cccc4[nH]cc(c34)C[C@H]21 [Dihydroergotamine mesylate] was tested. Which “startle response to 20-s acoustic pulses” value did it give?
A: 5.17

Q: With N[C@@H]1C[C@H]1c1ccccc1 [Tranylcypromine hydrochloride] as the compound, how does the “startle response to 20-s acoustic pulses” value read?
A: -9.81

Q: With C=C1C[C@@H]2[C@H](CC[C@]3(C)C(=O)CC[C@@H]23)[C@@]2(C)C=CC(=O)C=C12 [Exemestane] as the compound, how does the “startle response to 20-s acoustic pulses” value read?
A: 2.55

Q: COc1ccc(C(CN(C)C)C2(O)CCCCC2)cc1 (configuration not stated) [Venlafaxine hydrochloride] was tested. Which “startle response to 20-s acoustic pulses” value did it give?
A: -5.93

Q: How did the “startle response to 20-s acoustic pulses” value turn out when CC[C@@H](C(N)=O)N1CCCC1=O [Levetiracetam] was run?
A: 1.64

Q: CCN(C)C(=O)Oc1cccc([C@H](C)N(C)C)c1 [Rivastigmine tartrate] was tested. Which “startle response to 20-s acoustic pulses” value did it give?
A: 5.58

Q: Which “startle response to 20-s acoustic pulses” value does the source give for CC(C)C[C@H]1C(=O)N2CCC[C@H]2[C@]2(O)O[C@](NC(=O)[C@@H]3C=C4c5cccc6[nH]c(Br)c(c56)C[C@H]4N(C)C3)(C(C)C)C(=O)N12 [Bromocriptine mesylate] here?
A: -8.49

Q: For C=CCN1C[C@H](C(=O)N(CCCN(C)C)C(=O)NCC)C[C@@H]2c3cccc4[nH]cc(c34)C[C@H]21 [Cabergoline], which “startle response to 20-s acoustic pulses” value is on record?
A: -8.7
